We go through 18 compounds from PubChem BioAssay (Tox21).

Results filed as inconclusive are left out. A call without a number means that no potency is given here. Activity calls are given as the source filed them. The call rests on the fitted dose curve.

Sequence of Progesterone receptor (Homo sapiens) (P06401 whole entry, looked up): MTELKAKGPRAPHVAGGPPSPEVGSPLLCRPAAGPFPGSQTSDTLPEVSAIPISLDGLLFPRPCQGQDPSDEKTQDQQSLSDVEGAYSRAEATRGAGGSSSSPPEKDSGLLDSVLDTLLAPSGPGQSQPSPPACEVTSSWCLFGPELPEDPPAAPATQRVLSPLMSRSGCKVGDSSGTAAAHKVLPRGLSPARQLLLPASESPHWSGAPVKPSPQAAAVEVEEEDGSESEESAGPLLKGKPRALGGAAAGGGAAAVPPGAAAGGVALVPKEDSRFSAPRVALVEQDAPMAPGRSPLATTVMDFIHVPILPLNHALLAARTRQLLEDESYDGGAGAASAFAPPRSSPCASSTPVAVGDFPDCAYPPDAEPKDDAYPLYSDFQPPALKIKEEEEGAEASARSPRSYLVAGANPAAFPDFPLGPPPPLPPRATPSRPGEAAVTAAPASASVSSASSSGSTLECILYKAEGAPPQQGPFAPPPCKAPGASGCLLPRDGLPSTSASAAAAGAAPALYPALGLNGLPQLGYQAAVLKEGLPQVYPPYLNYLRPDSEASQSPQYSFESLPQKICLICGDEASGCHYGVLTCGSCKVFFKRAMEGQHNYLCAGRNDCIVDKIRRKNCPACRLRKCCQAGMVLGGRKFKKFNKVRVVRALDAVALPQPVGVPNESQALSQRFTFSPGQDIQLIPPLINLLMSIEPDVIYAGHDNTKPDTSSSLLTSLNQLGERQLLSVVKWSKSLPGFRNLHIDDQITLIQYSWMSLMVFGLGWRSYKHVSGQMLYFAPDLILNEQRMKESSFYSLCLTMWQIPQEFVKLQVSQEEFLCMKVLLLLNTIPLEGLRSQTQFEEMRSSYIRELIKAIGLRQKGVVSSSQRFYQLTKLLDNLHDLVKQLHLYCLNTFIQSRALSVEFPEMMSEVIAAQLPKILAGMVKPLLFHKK

The experiment addresses Progesterone receptor (Homo sapiens) (UniProt P06401). The experiment can be described thus: qHTS assay to identify small molecule agonists of the progesterone receptor (PR) signaling pathway (AID 1346784). Further: nearly all actives have a fitted effect of over 30% in size. The following applies: PR-UAS-bla HEK293T, beta-lactamase FRET ratio, 16 h; series mostly up to 92.4 µM. The method in brief: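 Agonist qHTS: compounds pinned onto 3,000 PR-UAS-bla HEK 293T cells per well in charcoal-stripped serum medium, 16hr at 37C, then beta-lactamase activity measured by LiveBLAzer FRET fluorescence after 2 hours at room temperature.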
As to `COc1ccc(Cc2cnc(N)nc2N)cc1OC`, the Potency entry was “inactive”.

With `Cc1scc2c1N(C(=O)CN1CCN(C)CC1)c1ccccc1NC2=O`, the Potency entry was “inactive”.

As to `CC(C)(C)NCC(O)COc1ccccc1OCC1CCCO1` (stereo not drawn), the Potency result was “inactive”.

As to `C=CC(=O)OCCCCCCOC(=O)C=C`, the Potency result is “inactive”.

For `O=C(O[C@@H]1Cc2c(O)cc(O)cc2O[C@@H]1c1cc(O)c(O)c(O)c1)c1cc(O)c(O)c(O)c1`, the Potency entry was “inactive”.

For the compound `O=c1n(CC2CO2)c(=O)n(CC2CO2)c(=O)n1CC1CO1` (stereo not drawn), the Potency result is “inactive”.

`c1ccc2n[nH]nc2c1`: the Potency entry was “inactive”.

For `CCCCCCC(O)CCCCCCCCCCC(=O)O` (stereo not drawn), the Potency result was “inactive”.

Turning to `Cc1ccnc2c1NC(=O)c1cccnc1N2C1CC1`, the Potency result was “inactive”.

On to `COC(c1ccccc1)(c1ccccc1)[C@H](Oc1nc(C)cc(C)n1)C(=O)O`, for which the Potency result was “inactive”.

Turning to `CCC(=O)/C=C/C1C(C)=CCCC1(C)C` (stereo not drawn), the Potency result is “inactive”.

In the case of `O=C(O)CCc1ccccc1`, the Potency entry was “inactive”.

As for `CCn1c2ccccc2c2cc(N)ccc21`, the Potency result was “inactive”.

On to `CC(C)(C)c1cc(C(C)(C)C)c(O)c(C(C)(C)C)c1`, for which the Potency entry was “inactive”.

Consider `CC(=O)OCC1=C(C(=O)O)N2C(=O)[C@@H](NC(=O)Cc3cccs3)[C@H]2SC1`, for which the Potency result was “inactive”.

As for `Cc1cccc([N+](=O)[O-])c1C(=O)O`, the Potency entry was “inactive”.

For the compound `CCC(CO)(CO)COCC(CC)(CO)CO`, the Potency result was “inactive”.

Consider `Cc1cc(C(C)(C)C)c(O)c(C(C)(C)C)c1`, for which the Potency entry was “inactive”.
